# Out of some 24,000 compounds screened, about 130 (0.54%) were called active.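 How the source made its calls: active means side scatter shift above 30%; inactive means the rest.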 Only a selection was taken, and actives are over-represented in it overall. Square brackets hold non-standard residues; d marks the D form. Peptide text beside a SMILES is read from it. ξ: configuration not given here. ξV = CC(C)C(N)C(=O)O
# Assay: inducers of granularity increase in LNCaP cells – cell-based, flow cytometry side scatter, primary screen (AID 795);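 further: androgen-responsive LNCaP prostate cancer cells in charcoal-stripped serum medium; percent of cells past a gate set so DMSO wells show 10% shift; higher shift means more granular cells and more differentiation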
# Settings: LNCaP differentiation, 4 d, at 10 µM, hits give high values
row,Compound,side scatter shift
1,CCCC1CC(C)(C(=O)Cn2[nH]c(=O)ccc2=O)OC1=O (stereo not given),1% (inactive)
2,C/C(=N\O)C1(C)N(O)C(C)(C)C(c2ccc(Br)cc2)=[N+]1[O-] (stereo not given),11% (inactive)
3,COCCN1C(=O)c2oc3c(C)cc(C)cc3c(=O)c2C1c1cccc(O)c1 (stereo not given),3% (inactive)
4,Cn1c(=O)cc(SCC(=O)N2CCCC2)c2cc(Cl)ccc21,9% (inactive)
5,Cc1cccc(C2c3c(n(C)c(=O)n(C)c3=O)N=C3c4ccccc4C(=O)C32)c1 (stereo not given),36% (active)
6,O=C(CSC1=Nc2ccccc2C2=NC(c3ccccc3)C(=O)N12)NCC1CCCO1 (stereo not given),8% (inactive)
7,COc1ccc(-c2nc(CS(=O)CC(=O)N3CCc4ccccc4C3)c(C)o2)cc1 (stereo not given),11% (inactive)
8,COc1ccccc1CNC(=O)CCCNS(=O)(=O)c1cccc2nsnc12,4% (inactive)
9,COc1cc(OC)cc(-c2nc3nc(C)c(CCC(=O)NCc4ccco4)c(C)n3n2)c1,5% (inactive)
10,COc1ccc(Cc2nnc(NC(=O)Cc3cccs3)s2)cc1,23% (inactive)
11,COc1ccc2c(CC(=O)Nc3nnc(C4CC4)s3)coc2c1,7% (inactive)
12,O=C(c1ccco1)N1CCN(c2cccc(Cl)c2)CC1,16% (inactive)
13,COc1ccc2c(c1)CCc1c(C(=O)Nc3c(C)n(C)n(-c4ccccc4)c3=O)noc1-2,1% (inactive)
14,CC1CCc2c(sc3c2C2=NS(=O)(=O)CCN2C=N3)C1 (stereo not given),12% (inactive)
15,Cc1nc(NC(=O)C23CCC(C)(C(=O)O2)C3(C)C)sc1C (stereo not given),4% (inactive)
16,O=C(COC(=O)c1ccccc1C(=O)c1ccccc1)c1ccco1,7% (inactive)
17,COc1ccc(OC)c(CN2C(=O)CCC2(C)C(=O)NC2CCCCCC2)c1 (stereo not given),11% (inactive)
18,CCOC(=O)N1CCC(C(N)=O)CC1,12% (inactive)
19,CC(=O)NC(C(=O)NCC(N)=O)C(C)C (stereo not given) (Ac-[ξV]-Gly-NH2),7% (inactive)
20,Cc1ccnc(N2C(=O)c3ccccc3C2Nc2ccc3c(c2)OCCO3)c1 (stereo not given),7% (inactive)
21,Cc1cc(C)nc(SCc2nnc(SCC(=O)Nc3ncc(C)s3)n2Cc2ccco2)n1,16% (inactive)
22,Cc1cc(C)c(C)c(S(=O)(=O)Nc2ccc(O)cc2)c1C,3% (inactive)

row,Compound,side scatter shift
1,Cc1cc(C(=O)NCCCc2ccccc2)no1,4% (inactive)
2,COc1ccc(OC)c(N=Cc2c(O)[nH]c3ccccc23)c1,48% (active)
3,CCCN1Cc2cccc(C(=O)NCc3ccccc3)c2C1=O,9% (inactive)
4,CCOc1ccc(C(=O)N(Cc2ccc(N(C)C)cc2)C2CCS(=O)(=O)C2)cc1 (stereo not given),12% (inactive)
5,CCOC(=O)c1c(N)c(C#N)nn1-c1ccccc1C(=O)OC,6% (inactive)
6,CCn1c(=O)cc(OCC(=O)NCCCN2CCN(c3cccc(Cl)c3)CC2)c2ccccc21,27% (inactive)
7,CCOc1c(OC)cc(C2C(C#N)=C(N)Oc3n[nH]c(-c4ccncc4)c32)cc1OC (stereo not given),4% (inactive)
8,O=C(OCc1ccccc1F)c1ccc2c(c1)OCCO2,10% (inactive)
9,c1ccc(CCn2nnnc2CN2CCN(C3CCCC3)CC2)cc1,14% (inactive)
10,O=C(NCCN1CCOCC1)c1ccc2c(c1)ncn2C1CCCC1,8% (inactive)
11,C/C(=C(\C#N)C(=O)NCCCN1CCOCC1)N(C)C,13% (inactive)
12,CCN(CC)CCCNC(=O)c1cc(-c2cccc(Cl)c2)on1,33% (active)
13,CCn1c(SCC(=O)Nc2ccc3c(c2)OCCO3)nc2c(c1=O)SC(C)C2 (stereo not given),8% (inactive)
14,Cc1nc2ccc(NC(=O)N3CCC(c4ccccc4)C3)cc2nc1C (stereo not given),11% (inactive)
15,Cc1cccc(N2C(=O)SC(N(CC(=O)O)c3cccc(C)c3)C2=O)c1 (stereo not given),5% (inactive)
16,O=C(NCc1cccnc1)c1ccc(CS(=O)(=O)c2ccc(Br)cc2)o1,4% (inactive)
17,COc1cccc(C(=O)Nc2c3c(nn2-c2cccc(C)c2C)CS(=O)(=O)C3)c1OC,8% (inactive)
18,COc1cc2ccccc2cc1C(=O)Nc1ccc(S(=O)(=O)Nc2cc(C)on2)cc1,12% (inactive)
19,Cc1ccc(C)c(NC(=O)CSc2nnc(Cc3cccn3C)n2-c2ccc(F)cc2)c1,12% (inactive)
20,O=C(CSc1nnc2ccccn12)c1ccccc1,3% (inactive)
21,CCOC(=O)c1ccc2[nH]c(C)c(CN3CCN(C)CC3)c(=O)c2c1,10% (inactive)
22,Fc1cc(F)c2nc(N3CCOCC3)sc2c1,5% (inactive)

row,Compound,side scatter shift
1,CCC(C)Sc1nnc(-c2c[nH]c3ccccc23)n1CCOC (stereo not given),6% (inactive)
2,CC(=O)N1CCc2cc(S(=O)(=O)Nc3ccccc3N3CCN(C)CC3)ccc21,15% (inactive)
3,C=CCn1c(=N)n(CC(O)COc2ccc(OC)cc2)c2ccccc21 (stereo not given),8% (inactive)
4,CCOC(=O)C1(c2ccccc2)NC(c2ccc(N(C)C)cc2)C2C(=O)N(C)C(=O)C21 (stereo not given),11% (inactive)
5,Cc1ccc(C(c2sc3nc(C)nn3c2O)N2CCN(c3ccccc3)CC2)cc1 (stereo not given),10% (inactive)
6,CCOC(=O)c1nc(-c2ccc3c(c2)OCO3)[nH]c1C,7% (inactive)
7,FC(F)Oc1ccccc1C1CC(c2ccc(Br)s2)Nc2ncnn21 (stereo not given),11% (inactive)
8,Cc1cc(=O)n(C)c(=O)n1CCCNc1ccccc1,9% (inactive)
9,CC1(C)C(=O)Nc2ccccc2N1C(=O)COC(=O)Cn1cnc2ccccc2c1=O,7% (inactive)
10,Cc1ccsc1C(C(=O)NC1CCCCC1)N(C(=O)Cc1cccs1)C1CC1 (stereo not given),9% (inactive)
11,Cc1ccc(NC(=O)c2nc[nH]c2C(=O)N2CCCCC2)c(C(=O)c2ccccc2)c1,14% (inactive)
12,CC(C)n1c(NCc2c[nH]c3ccccc23)nc2ccccc21,14% (inactive)
13,CCOC(=O)CSc1nnc(CNC(=O)Cc2ccccc2)n1-c1ccccc1OC,15% (inactive)
14,CCOC(=O)CSc1nc2c(c(=O)n(C)c(=O)n2C)n1Cc1ccccc1F,11% (inactive)
15,COc1cccc(NC(=O)Nc2nnc(N3CCCCC3C)s2)c1 (stereo not given),6% (inactive)
16,CC1=NCCN1S(=O)(=O)c1ccc(Br)c(C)c1,16% (inactive)
17,Cc1noc(C)c1S(=O)(=O)N1CCCC(C(=O)Nc2nccs2)C1 (stereo not given),13% (inactive)
18,CSCCC(NC(=O)C1CCC(C)CC1)C(=O)NCc1ccco1 (stereo not given),3% (inactive)
19,COc1ccc(N=Cc2c(O)[nH]c3ccccc23)cc1OC,15% (inactive)
20,Cc1ccc(-c2nnc(SC(C)C#N)n2N)cc1 (stereo not given),11% (inactive)
21,O=C(COC(=O)C12CC3CC(CC(C3)C1)C2)NCc1ccco1,12% (inactive)
22,Nc1ccc(-n2nncc2-c2ccco2)cc1,2% (inactive)

row,Compound,side scatter shift
1,O=C(NC(=O)c1ccc(Cl)c(Cl)c1)OC1CCS(=O)(=O)C1 (stereo not given),6% (inactive)
2,CCOC(=O)Cn1c(N)c(C(=O)OC)sc1=S,0% (inactive)
3,Cc1cc(C)nc(-n2nc(C)cc2NC(=O)c2ccc(Br)o2)n1,9% (inactive)
4,CCCCCCn1c(CN2CCCC(C)C2)nc2c1c(=O)n(C)c(=O)n2C (stereo not given),7% (inactive)
5,Cn1c(CNC(=O)C(C)(C)C)nc2ccccc21,3% (inactive)
6,O=C1N=C(N2CCOCC2)CS1,16% (inactive)
7,COc1nc(Oc2ccc(=O)n(C)n2)nc(N(C)C)n1,10% (inactive)
8,O=C(C1CC1)N1CCN=C1SCc1ccc(Cl)cc1,11% (inactive)
9,CCCCn1c(=S)[nH]c2ncccc2c1=O,3% (inactive)
10,O=C(CN1C(=O)C2C3C=CC(C3)C2C1=O)NCC1COc2ccccc2O1 (stereo not given),9% (inactive)
11,Cc1nnc(C)n1/N=C/c1ccc(C(C)C)cc1,18% (inactive)
12,COc1cccc2cc(C(C)N(CCCN3CCOCC3)C(=O)Nc3ccc(Cl)cc3)oc12 (stereo not given),6% (inactive)
13,CCOC(=O)C1C(=O)C=C(c2ccc(OC)cc2)CC1c1ccco1 (stereo not given),5% (inactive)
14,O=C(CCn1c(=S)[nH]c2ccccc2c1=O)NCCCN1CCCC1=O,6% (inactive)
15,Cc1cc(C)nc(NC2=NCC(=O)N2c2ccc(Cl)cc2)n1,5% (inactive)
16,Cc1ccc(N2CCN(c3ccc(C)cc3)C2c2ccccn2)cc1,16% (inactive)
17,Cc1ccccc1N1CC(c2nc3ccccc3[nH]2)CC1=O (stereo not given),6% (inactive)
18,S=C1SCN(CCN2CCOCC2)CN1Cc1ccccc1,18% (inactive)
19,Cc1ccc2nc3n(c(=O)c2c1)CCC3,8% (inactive)
20,CCc1c(C)nc(N2CCN(Cc3ccccc3)CC2)[nH]c1=O,8% (inactive)
21,CCOc1ccccc1NC(=O)c1cc(S(=O)(=O)N2CCC3(CC2)OCCO3)ccc1F,7% (inactive)
22,CCCC(=O)N1c2ccccc2NC2=C(C(=O)CCC2)C1c1ccc(F)cc1 (stereo not given),12% (inactive)

row,Compound,side scatter shift
1,O=c1ccn(Cc2ccccc2Cl)cc1,3% (inactive)
2,Fc1ccc2nc(Nc3nc4c(s3)CCCC4)sc2c1,11% (inactive)
3,CCn1c(=O)cc(SCC(=O)NCc2ccc3c(c2)OCO3)c2ccccc21,20% (inactive)
4,Nc1c(C(=O)NCc2ccccc2)nnn1Cc1cccc(Cl)c1,24% (inactive)
5,CCOC(=O)C1CCCN(C(=O)c2ccc(CS(=O)(=O)c3ccc(Br)cc3)o2)C1 (stereo not given),8% (inactive)
6,CCOC(=O)c1cccc(NC(=O)CCc2c(C)nc3ncnn3c2C)c1,4% (inactive)
7,O=C(CSc1nc2ncccc2[nH]1)Nc1ccc2c(c1)OCCO2,3% (inactive)
8,CCCS(=O)(=O)N1CCN(C(=O)c2cccs2)CC1,14% (inactive)
9,COC(=O)c1[nH]c2ccccc2c1NS(=O)(=O)c1ccc(OC)cc1OC,10% (inactive)
10,O=C(NC1CCCCC1)C1CCCN(S(=O)(=O)c2cccs2)C1 (stereo not given),4% (inactive)
11,Cn1c(=O)cc(OCCCC(=O)N2CCN(c3ccccn3)CC2)c2ccccc21,2% (inactive)
12,Cc1ccc(C(=O)N(CN2CCCC2=O)c2ccc(F)cc2)cc1,15% (inactive)
13,CCN(CC)C(=O)c1sc(NC(=O)c2ccco2)c(C#N)c1C,7% (inactive)
14,Cc1ccc(-c2nc(CS(=O)CC(=O)NC3CCCC3)c(C)o2)cc1 (stereo not given),7% (inactive)
15,Cc1ccc(S(=O)(=O)N2CCCC2CO)cc1 (stereo not given),16% (inactive)
16,CC1(C)CC(=O)C=C(NCc2ccncc2)C1,6% (inactive)
17,CC1=C(C(=O)Nc2ccccc2)C(c2cccs2)C(C#N)=C(SCC#N)N1 (stereo not given),4% (inactive)
18,Cn1c(=O)cc(OCCCC(=O)N2CCN(Cc3ccc4c(c3)OCO4)CC2)c2ccccc21,12% (inactive)
19,O=S(=O)(Nc1ccccn1)c1ccc(Oc2ccccc2)cc1,13% (inactive)
20,O=C(Nc1ccccc1C(F)(F)F)c1cc(-c2ccc(O)cc2)on1,5% (inactive)
21,CC(NC(=O)c1ccc(Cl)cc1)C(=O)N1CCCCC1 (stereo not given),5% (inactive)
22,O=C(CCN1C(=O)c2ccncc2C1=O)Nc1ccc2c(c1)OCCO2,13% (inactive)
